# “And” between values parts separate entries of the source, which are not always exact repeats. Identical values can stand only once. The panel holds about 83,000 compounds, 20% with a hit somewhere; the sample as a whole holds those more often.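 Each cell line was grown in a 96-well plate and treated with one concentration of compound for 48 hours. Values below 10 were considered active.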 The source made the active and inactive calls.
# Legend:
# Experiment in all cases: NCI-60 one-dose screen, 48 h (100 = growth as untreated, 0 = no growth, -100 = all killed)
# Conditions in all cases: 10 µM unless noted
# NCI-H23 lung = tested on: NCI-H23 lung
# NCI-H226 lung = tested on: NCI-H226 lung
# NCI-H322M lung = tested on: NCI-H322M lung
# HOP-62 NSCLC = tested on: HOP-62 NSCLC
# NCI-H460 lung = tested on: NCI-H460 lung
# HOP-92 NSCLC = tested on: HOP-92 NSCLC
# NCI-H522 lung = tested on: NCI-H522 lung
# A549/ATCC NSCLC = tested on: A549/ATCC NSCLC
# 786-0 renal = tested on: 786-0 renal
# DU-145 prostate = tested on: DU-145 prostate
# K-562 leukemia = tested on: K-562 leukemia
# MALME-3M melanoma = tested on: MALME-3M melanoma
# MDA-MB-231 breast = tested on: MDA-MB-231 breast
# RXF 393 renal = tested on: RXF 393 renal
# SF-268 CNS = tested on: SF-268 CNS
# SF-295 CNS = tested on: SF-295 CNS
# SF-539 CNS = tested on: SF-539 CNS
# UACC-257 melanoma = tested on: UACC-257 melanoma
# M14 melanoma = tested on: M14 melanoma
Compound,growth (NCI-H23 lung),growth (NCI-H226 lung),growth (NCI-H322M lung),growth (HOP-62 NSCLC),growth (NCI-H460 lung),growth (HOP-92 NSCLC),growth (NCI-H522 lung),growth (A549/ATCC NSCLC),growth (786-0 renal),growth (DU-145 prostate),growth (K-562 leukemia),growth (MALME-3M melanoma),growth (MDA-MB-231 breast),growth (RXF 393 renal),growth (SF-268 CNS),growth (SF-295 CNS),growth (SF-539 CNS),growth (UACC-257 melanoma),growth (M14 melanoma)
COc1ccc(C2Nc3nc(SC)nc(N)c3N=C3c4ccccc4CCC32)cc1 (stereo unspecified),72.4% (inactive),107% (inactive),109% (inactive),102% (inactive),86.7% (inactive),50.7% (inactive),90.9% (inactive),102% (inactive),93.6% (inactive),70.9% (inactive),84.5% (inactive),108% (inactive),83.5% (inactive),122% (inactive),73.4% (inactive),105% (inactive),90.5% (inactive),122% (inactive),92.7% (inactive)
O=Nc1ccc(NO)c2ccccc12,90.6% (inactive) and 68.3% (inactive),,97.8% (inactive) and 96.2% (inactive),103% (inactive) and 90.5% (inactive),94.6% (inactive) and 105% (inactive),95.1% (inactive) and 92.9% (inactive),93.3% (inactive) and 69.5% (inactive),106% (inactive) and 27.5% (inactive),104% (inactive) and 96.9% (inactive),107% (inactive) and 98% (inactive),111% (inactive) and 56.5% (inactive),118% (inactive) and 69.6% (inactive),89% (inactive) and 73.5% (inactive),114% (inactive) and 97.2% (inactive),102% (inactive) and 83.9% (inactive),99.3% (inactive) and 121% (inactive),96.8% (inactive) and 109% (inactive),104% (inactive) and 52.4% (inactive),99.2% (inactive) and 93.7% (inactive)
O=C(NNc1ccccc1)c1ncc[nH]1,96.2% (inactive),62.6% (inactive),82.8% (inactive),73% (inactive),100% (inactive),95.1% (inactive),50.8% (inactive),64.4% (inactive),75.2% (inactive),55.8% (inactive),7.21% (active),54.1% (inactive),81.5% (inactive),107% (inactive),59.3% (inactive),90.2% (inactive),48.7% (inactive),71.5% (inactive),37.4% (inactive)
Nc1n[nH]c2cccc(C#Cc3cccc(C(=O)Nc4ccc(CN5CCOCC5)c(C(F)(F)F)c4)c3)c12,33.6% (inactive),36.5% (inactive),72.2% (inactive),52.1% (inactive),44.5% (inactive),35.5% (inactive),41.9% (inactive),43.4% (inactive),8.57% (active),69.5% (inactive),4.19% (active),-3.92% (active),28.8% (inactive),-4.45% (active),55% (inactive),2.26% (active),-54.5% (active),40.1% (inactive),5.11% (active)
C=CCOc1ccc(/C=C2\SC(=S)N(CCc3ccc(O)cc3)C2=O)cc1,104% (inactive),91.6% (inactive),95.2% (inactive),106% (inactive),97.4% (inactive),-2.76% (active),11% (inactive),88.8% (inactive),100% (inactive),98.3% (inactive),62.1% (inactive),101% (inactive),90.2% (inactive),114% (inactive),91.4% (inactive),91.1% (inactive),82.7% (inactive),92.6% (inactive),103% (inactive)
C/C=C(\C)C(=O)N[C@H]1CC[C@]2(C)C3CC[C@@]4(C)C(CC[C@@H]4C(C)N(C)C)C3CCC2[C@H]1OC(C)=O (stereo partly specified),-8.02% (active),-2.69% (active),-48.5% (active),-60% (active),-86.4% (active),-49.4% (active),6.83% (active),-17.8% (active),-88.8% (active),4.99% (active),18% (inactive),-68.6% (active),-32.3% (active),-61.5% (active),-84.6% (active),-66.9% (active),-95.7% (active),-51.3% (active),-64.1% (active)
O=C(NNc1ccccc1)C1CCCN1 (stereo unspecified),98.8% (inactive),80.9% (inactive),86% (inactive),76.7% (inactive),99.1% (inactive),108% (inactive),52.2% (inactive),75.9% (inactive),89.2% (inactive),60.7% (inactive),11% (inactive),76.4% (inactive),86.1% (inactive),107% (inactive),64.6% (inactive),85% (inactive),80.5% (inactive),88.6% (inactive),43.1% (inactive)
Cc1ccc(/C=C/c2c(C(=O)/C=C/c3ccccc3)c(C)nc3ccccc23)cc1,27.5% (inactive),43.6% (inactive),46.8% (inactive),-18% (active),-9.62% (active),89.4% (inactive),11.1% (inactive),30.8% (inactive),25.8% (inactive),12.8% (inactive),8.62% (active),-1.88% (active),30.8% (inactive),-3.35% (active),54.1% (inactive),31.9% (inactive),-23.2% (active),12.3% (inactive),17.6% (inactive)
O=C(CN1C(=O)S/C(=C\C(Cl)=C\c2ccccc2)C1=O)NC1C=CS(=O)(=O)C1 (stereo unspecified),16.7% (inactive),-21.7% (active),88.9% (inactive),86.5% (inactive),54% (inactive),37.2% (inactive),-46.2% (active),68.5% (inactive),-74.4% (active),24.8% (inactive),4.66% (active),-24.9% (active),14.3% (inactive),-77.8% (active),63.9% (inactive),80.8% (inactive),1.56% (active),45.2% (inactive),-49.9% (active)
N#Cc1ccccc1OCC(=O)Nc1nc2c(s1)COc1ccccc1-2,99.3% (inactive),93.2% (inactive),102% (inactive),105% (inactive),107% (inactive),106% (inactive),103% (inactive),98.9% (inactive),102% (inactive),114% (inactive),104% (inactive),107% (inactive),102% (inactive),101% (inactive),104% (inactive),79.5% (inactive),101% (inactive),112% (inactive),105% (inactive)
CCCCCO/N=C\c1c2c(O)c3c(O)c(C)c4c(c3c1O)C(=O)C(C)(O/C=C\C(OC)C(C)C(OC(C)=O)C(C)C(O)C(C)C(O)C(C)/C=C\C=C(\C)C(=O)N2)O4 (stereo unspecified),19.7% (inactive),26.9% (inactive),53.2% (inactive),34.7% (inactive),5.62% (active),-5.96% (active),6.3% (active),20.9% (inactive),31.6% (inactive),36% (inactive),17.6% (inactive),41.2% (inactive),31.4% (inactive),36.6% (inactive),31.2% (inactive),7.23% (active),37.3% (inactive),8.59% (active),28.2% (inactive)
COc1ccc(NC(=O)Nc2ccccc2CNc2nc(Nc3ccc(OCCN4CCCC4)cc3)ncc2Cl)cc1,43.1% (inactive),76.1% (inactive),36.5% (inactive),6.02% (active),-70.9% (active),4.83% (active),-3.26% (active),18.4% (inactive),-84% (active),18% (inactive),0.588% (active),-63.7% (active),-59.1% (active),-75.6% (active),35.8% (inactive),11.1% (inactive),-84.2% (active),-46.8% (active),-75.6% (active)
Cc1nc2sc(C(=O)Nc3cccc4ncccc34)c(N)c2cc1C(C)O (stereo unspecified),80.4% (inactive),85.1% (inactive),79.7% (inactive),68.1% (inactive),80.9% (inactive),70.5% (inactive),34.7% (inactive),81.3% (inactive),86.2% (inactive),109% (inactive),28.8% (inactive),74.5% (inactive),76.1% (inactive),70.1% (inactive),87.7% (inactive),59.8% (inactive),82.4% (inactive),75.9% (inactive),62% (inactive)

# From PubChem BioAssay (NCI)
